Test results reported in PubChem BioAssay AID1159580 (chemical genetic matrix, 2015).
Screen size: about 5,500 compounds; about 2,000 (36%) were called active. Not shown: some 18% with an inconclusive outcome. No stated cut-off is given here; in the data, active means normalized growth mostly below about 0.91 (no sharp cut-off); inconclusive means no clear call, values can overlap the other calls; inactive means mostly above about 0.92. Some of the results follow.

Test: chemical genetic growth profiling, strain panel (AID 1159580);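 further: tested at 20 µM; growth read once vehicle control cultures reached saturation at 30 °C; 1 = growth at the plate median or of vehicle wells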
Conditions: S. cerevisiae deletion strains, growth OD

Measured: normalized growth

COC(=O)C1=C(C)NC(C)=C([N+](=O)[O-])C1c1ccccc1C(F)(F)F (stereo not given)
inactive: locus YAL040C, strain CLN3, stronger effect = lower value 0.982 | locus YCL061C, strain MRC1 (second series), stronger effect = lower value 1 | locus YER002W, strain NOP16, stronger effect = lower value 0.991 | locus YGR078C, strain PAC10, stronger effect = lower value 0.94 | locus YNL175C, strain NOP13, stronger effect = lower value 0.976 | locus YNL197C, strain WHI3, stronger effect = lower value 1.04 | locus YNL224C, strain SQS1, stronger effect = lower value 0.987 | locus YNL322C, strain KRE1, stronger effect = lower value 1.01 | locus YOR083W, strain WHI5 (second series), stronger effect = lower value 1 | locus YPL055C, strain LGE1, stronger effect = lower value 1.01
